# In article PMC7862700, “An all-to-all approach to the identification of sequence-specific readers for epigenetic DNA modifications on cytosine”:
# How the values were obtained:
# Assay in all cases: DAPPL (digital affinity profiling via proximity ligation, sequencing); 10 mM Tris-HCl pH 7.5, 50 mM NaCl, 1 mM DTT, 4% glycerol, room temperature, 30 min; GST-TFs on glutathione beads, 16-mer random dsDNA library, 0.1% formaldehyde crosslink after washing; high values mean tight binding
# FEV = target: T1, FEV (Homo sapiens, UniProt Q99581 1-238); details: protein: recombinant; tags: N-terminal GST; dsDNA, one strand shown
# T1 sequence: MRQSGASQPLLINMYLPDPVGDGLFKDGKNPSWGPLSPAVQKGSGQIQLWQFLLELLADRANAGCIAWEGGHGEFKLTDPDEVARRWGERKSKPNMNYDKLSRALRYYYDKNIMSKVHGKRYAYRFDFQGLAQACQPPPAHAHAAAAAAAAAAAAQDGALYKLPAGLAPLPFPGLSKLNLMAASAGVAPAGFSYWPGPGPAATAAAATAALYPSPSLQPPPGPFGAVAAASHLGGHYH
# Outline: (§1)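 Sequencing on an Illumina NextSeq500 followed washing, crosslinking with 0.1% formaldehyde, proximity ligation (BsaI/T4 ligase, 1 h, 37 °C) and PCR amplification of pools that had been incubated for 30 min at room temperature with 200 nmole of a random double-stranded 16-mer DNA library in Tris/NaCl/DTT/glycerol buffer. Each pool held DNA-barcoded human transcription factors, expressed in yeast as GST fusions and captured on glutathione beads, plus a tag-only sample. Binding signal is a hexamer's read frequency for a factor divided by its frequency in the tag-only sample.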
# ETV5 = ETV5 (Homo sapiens, UniProt P41161 1-510); details: protein: recombinant; tags: N-terminal GST; dsDNA, one strand shown
# ETV5, sequence (P41161 whole entry): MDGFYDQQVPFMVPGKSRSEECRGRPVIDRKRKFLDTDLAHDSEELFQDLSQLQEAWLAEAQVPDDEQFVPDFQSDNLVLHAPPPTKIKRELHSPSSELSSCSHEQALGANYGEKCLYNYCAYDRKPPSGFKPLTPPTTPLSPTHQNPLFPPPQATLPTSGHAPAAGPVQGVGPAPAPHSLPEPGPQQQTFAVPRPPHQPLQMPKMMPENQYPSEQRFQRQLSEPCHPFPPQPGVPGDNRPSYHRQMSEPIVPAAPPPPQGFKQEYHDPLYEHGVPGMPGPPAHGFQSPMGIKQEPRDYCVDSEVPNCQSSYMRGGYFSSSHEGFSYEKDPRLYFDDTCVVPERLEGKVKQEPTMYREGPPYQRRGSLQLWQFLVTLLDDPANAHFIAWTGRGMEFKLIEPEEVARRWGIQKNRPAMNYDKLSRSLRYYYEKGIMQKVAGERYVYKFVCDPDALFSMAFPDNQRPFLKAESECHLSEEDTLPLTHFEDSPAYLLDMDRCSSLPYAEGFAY
# Outline: as §1
# HSF1 = HSF1 (Homo sapiens, UniProt Q00613 1-529); details: protein: recombinant; tags: N-terminal GST; chain copies: 3; dsDNA, one strand shown
# HSF1, sequence (Q00613 whole entry): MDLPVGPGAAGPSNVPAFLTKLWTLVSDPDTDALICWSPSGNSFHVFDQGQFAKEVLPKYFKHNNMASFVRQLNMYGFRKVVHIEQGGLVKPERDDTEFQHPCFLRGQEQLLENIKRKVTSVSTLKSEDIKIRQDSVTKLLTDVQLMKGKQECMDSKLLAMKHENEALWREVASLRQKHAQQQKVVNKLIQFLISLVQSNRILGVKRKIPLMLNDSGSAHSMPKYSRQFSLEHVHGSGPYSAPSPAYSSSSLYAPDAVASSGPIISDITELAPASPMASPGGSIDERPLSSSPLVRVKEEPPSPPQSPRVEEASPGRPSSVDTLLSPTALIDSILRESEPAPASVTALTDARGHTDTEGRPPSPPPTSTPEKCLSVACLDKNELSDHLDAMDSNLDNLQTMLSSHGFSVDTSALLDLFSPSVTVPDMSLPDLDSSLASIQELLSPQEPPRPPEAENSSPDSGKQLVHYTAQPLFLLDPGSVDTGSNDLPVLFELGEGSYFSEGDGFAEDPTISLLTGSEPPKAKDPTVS
# Outline: as §1
# SPIC = target: T2, SPIC (Homo sapiens, UniProt Q8N5J4 1-248); details: protein: recombinant; tags: N-terminal GST; dsDNA, one strand shown
# T2 sequence: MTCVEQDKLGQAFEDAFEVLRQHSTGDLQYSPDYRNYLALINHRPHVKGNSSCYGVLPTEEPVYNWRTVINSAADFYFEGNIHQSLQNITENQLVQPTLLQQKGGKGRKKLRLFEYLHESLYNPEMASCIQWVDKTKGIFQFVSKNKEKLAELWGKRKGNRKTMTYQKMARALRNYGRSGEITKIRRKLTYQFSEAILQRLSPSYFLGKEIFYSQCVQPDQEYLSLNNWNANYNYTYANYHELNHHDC
# Outline: as §1
# ELF4 = ELF4 (Homo sapiens, UniProt Q99607 1-663); details: protein: recombinant; tags: N-terminal GST; dsDNA, one strand shown
# ELF4, sequence (Q99607 whole entry): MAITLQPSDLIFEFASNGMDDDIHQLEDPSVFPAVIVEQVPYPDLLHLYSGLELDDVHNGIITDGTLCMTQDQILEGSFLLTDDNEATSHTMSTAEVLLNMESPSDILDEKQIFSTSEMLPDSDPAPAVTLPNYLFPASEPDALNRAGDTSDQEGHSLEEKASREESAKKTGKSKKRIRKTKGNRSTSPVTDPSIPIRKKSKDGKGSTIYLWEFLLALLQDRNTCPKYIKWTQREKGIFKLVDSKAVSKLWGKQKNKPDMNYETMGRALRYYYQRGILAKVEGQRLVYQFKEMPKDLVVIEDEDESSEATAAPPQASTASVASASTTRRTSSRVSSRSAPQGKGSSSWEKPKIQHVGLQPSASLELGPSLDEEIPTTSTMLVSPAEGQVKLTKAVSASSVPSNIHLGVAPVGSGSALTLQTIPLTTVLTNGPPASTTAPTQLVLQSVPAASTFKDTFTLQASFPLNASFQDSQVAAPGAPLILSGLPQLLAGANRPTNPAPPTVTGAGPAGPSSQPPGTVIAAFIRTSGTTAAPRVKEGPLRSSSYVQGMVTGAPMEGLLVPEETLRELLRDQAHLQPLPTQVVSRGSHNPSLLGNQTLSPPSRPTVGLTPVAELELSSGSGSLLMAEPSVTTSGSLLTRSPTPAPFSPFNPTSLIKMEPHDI
# Outline: as §1
# ELK4 = target: T3, ELK4 (Homo sapiens, UniProt P28324-2 1-405); details: protein: recombinant; tags: N-terminal GST; dsDNA, one strand shown
# T3 sequence: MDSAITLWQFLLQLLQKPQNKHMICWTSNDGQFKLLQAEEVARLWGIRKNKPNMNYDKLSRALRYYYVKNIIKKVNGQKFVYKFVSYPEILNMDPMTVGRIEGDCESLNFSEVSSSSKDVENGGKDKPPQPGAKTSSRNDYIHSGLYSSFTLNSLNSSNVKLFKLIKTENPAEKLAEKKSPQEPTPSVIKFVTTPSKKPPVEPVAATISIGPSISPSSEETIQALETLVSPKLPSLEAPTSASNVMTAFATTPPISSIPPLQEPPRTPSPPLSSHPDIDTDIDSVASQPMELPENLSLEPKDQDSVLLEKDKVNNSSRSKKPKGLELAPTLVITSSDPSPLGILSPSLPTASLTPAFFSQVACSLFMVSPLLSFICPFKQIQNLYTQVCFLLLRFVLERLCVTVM
# Outline: as §1
# ETV2 = target: T4, ETV2 (Homo sapiens, UniProt O00321 1-342); details: protein: recombinant; tags: N-terminal GST; dsDNA, one strand shown
# T4 sequence: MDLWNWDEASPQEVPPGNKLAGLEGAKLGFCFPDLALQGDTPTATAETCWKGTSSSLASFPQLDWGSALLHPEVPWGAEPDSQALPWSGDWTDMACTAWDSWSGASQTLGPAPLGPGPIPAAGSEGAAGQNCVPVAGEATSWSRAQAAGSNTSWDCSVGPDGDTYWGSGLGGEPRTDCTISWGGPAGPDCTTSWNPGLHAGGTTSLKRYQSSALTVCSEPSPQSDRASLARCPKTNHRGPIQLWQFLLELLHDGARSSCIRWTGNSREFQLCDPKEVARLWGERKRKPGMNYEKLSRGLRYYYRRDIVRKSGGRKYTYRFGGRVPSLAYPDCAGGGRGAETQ
# Outline: as §1
# ELF3 = target: T5, ELF3 (Homo sapiens, UniProt P78545 1-371); details: protein: recombinant; tags: N-terminal GST; dsDNA, one strand shown
# T5 sequence: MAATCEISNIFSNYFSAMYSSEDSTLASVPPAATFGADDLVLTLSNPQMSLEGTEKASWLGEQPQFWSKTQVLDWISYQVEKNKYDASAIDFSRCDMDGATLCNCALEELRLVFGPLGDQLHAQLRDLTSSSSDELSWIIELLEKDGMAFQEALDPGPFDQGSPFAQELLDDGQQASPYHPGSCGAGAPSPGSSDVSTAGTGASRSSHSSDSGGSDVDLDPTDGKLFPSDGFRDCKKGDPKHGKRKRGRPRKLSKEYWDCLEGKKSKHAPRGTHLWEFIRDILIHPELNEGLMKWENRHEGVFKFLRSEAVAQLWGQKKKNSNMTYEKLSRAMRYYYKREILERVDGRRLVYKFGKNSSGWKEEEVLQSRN
# Outline: as §1
# CRX = CRX (Homo sapiens, UniProt O43186 1-299); details: protein: recombinant; tags: N-terminal GST; dsDNA, one strand shown
# CRX, sequence (O43186 whole entry): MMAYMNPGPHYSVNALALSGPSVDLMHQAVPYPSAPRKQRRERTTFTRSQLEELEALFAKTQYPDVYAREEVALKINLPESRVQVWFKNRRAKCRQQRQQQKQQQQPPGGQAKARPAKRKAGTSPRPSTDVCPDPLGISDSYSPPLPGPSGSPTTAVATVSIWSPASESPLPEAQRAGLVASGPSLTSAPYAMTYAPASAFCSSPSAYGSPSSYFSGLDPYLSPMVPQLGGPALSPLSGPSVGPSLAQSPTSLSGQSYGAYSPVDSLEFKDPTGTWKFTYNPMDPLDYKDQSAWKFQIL
# Outline: as §1
# ETV1 = ETV1 (Homo sapiens, UniProt P50549 1-477); details: protein: recombinant; tags: N-terminal GST; dsDNA, one strand shown
# ETV1, sequence (P50549 whole entry): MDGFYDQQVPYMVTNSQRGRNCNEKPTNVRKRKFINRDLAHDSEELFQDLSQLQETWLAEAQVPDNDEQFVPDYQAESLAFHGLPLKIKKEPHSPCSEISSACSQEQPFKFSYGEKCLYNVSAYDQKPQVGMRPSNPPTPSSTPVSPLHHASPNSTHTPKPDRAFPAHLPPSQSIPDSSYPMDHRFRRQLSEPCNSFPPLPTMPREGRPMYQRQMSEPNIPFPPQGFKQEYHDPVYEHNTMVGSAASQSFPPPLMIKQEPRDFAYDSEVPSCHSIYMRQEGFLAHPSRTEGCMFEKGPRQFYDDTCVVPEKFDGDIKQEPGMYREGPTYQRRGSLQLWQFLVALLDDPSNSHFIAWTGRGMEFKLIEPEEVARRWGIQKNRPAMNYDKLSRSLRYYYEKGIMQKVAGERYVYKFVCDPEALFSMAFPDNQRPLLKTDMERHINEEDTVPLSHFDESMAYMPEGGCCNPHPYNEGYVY
# Outline: as §1
# ERF = target: T6, ERF (Homo sapiens, UniProt P50548 1-548); details: protein: recombinant; tags: N-terminal GST; dsDNA, one strand shown
# T6 sequence: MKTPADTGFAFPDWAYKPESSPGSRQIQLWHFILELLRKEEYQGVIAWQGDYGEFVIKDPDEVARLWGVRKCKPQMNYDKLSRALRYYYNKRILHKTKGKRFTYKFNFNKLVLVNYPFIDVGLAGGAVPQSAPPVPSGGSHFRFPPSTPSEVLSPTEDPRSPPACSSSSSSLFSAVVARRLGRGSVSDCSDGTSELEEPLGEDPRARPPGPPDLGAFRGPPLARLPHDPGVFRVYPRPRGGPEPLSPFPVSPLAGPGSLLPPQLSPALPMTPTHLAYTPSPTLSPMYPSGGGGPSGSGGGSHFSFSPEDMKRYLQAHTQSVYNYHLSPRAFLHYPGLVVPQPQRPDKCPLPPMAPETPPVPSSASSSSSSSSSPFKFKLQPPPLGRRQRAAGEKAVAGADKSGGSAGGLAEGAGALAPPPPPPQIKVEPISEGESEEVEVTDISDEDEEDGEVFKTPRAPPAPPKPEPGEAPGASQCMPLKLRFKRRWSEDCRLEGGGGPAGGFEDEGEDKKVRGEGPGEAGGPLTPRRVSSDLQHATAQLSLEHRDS
# Outline: as §1
# ETV3L = target: T7, ETV3L (Homo sapiens, UniProt Q6ZN32 1-361); details: protein: recombinant; tags: N-terminal GST; dsDNA, one strand shown
# T7 sequence: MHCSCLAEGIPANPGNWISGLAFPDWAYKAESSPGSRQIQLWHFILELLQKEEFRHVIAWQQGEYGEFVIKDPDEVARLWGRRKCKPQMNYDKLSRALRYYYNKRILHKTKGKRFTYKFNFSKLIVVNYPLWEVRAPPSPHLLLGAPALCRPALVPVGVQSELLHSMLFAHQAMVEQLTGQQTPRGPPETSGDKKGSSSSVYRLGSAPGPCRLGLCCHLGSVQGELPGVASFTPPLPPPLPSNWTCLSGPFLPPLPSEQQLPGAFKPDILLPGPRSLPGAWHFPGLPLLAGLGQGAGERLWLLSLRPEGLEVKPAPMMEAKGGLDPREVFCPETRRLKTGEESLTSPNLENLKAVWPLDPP
# Outline: as §1
# ETS2 = target: T8, ETS2 (Homo sapiens, UniProt P15036 1-469); details: protein: recombinant; tags: N-terminal GST; dsDNA, one strand shown
# T8 sequence: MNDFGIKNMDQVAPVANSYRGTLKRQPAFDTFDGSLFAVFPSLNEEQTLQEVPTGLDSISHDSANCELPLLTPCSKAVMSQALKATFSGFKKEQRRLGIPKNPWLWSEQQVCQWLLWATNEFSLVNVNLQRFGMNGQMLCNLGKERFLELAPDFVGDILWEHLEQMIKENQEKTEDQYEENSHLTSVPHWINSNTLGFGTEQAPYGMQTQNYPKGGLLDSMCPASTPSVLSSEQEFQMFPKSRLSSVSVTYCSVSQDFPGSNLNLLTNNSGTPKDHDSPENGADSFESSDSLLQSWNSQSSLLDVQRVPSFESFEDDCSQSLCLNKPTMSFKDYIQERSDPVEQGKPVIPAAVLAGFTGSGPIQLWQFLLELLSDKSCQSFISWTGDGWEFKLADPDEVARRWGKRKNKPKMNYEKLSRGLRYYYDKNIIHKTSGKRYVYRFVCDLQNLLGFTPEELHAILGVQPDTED
# Outline: as §1
# SPDEF = target: T9, SPDEF (Homo sapiens, UniProt O95238 1-335); details: protein: recombinant; tags: N-terminal GST; dsDNA, one strand shown
# T9 sequence: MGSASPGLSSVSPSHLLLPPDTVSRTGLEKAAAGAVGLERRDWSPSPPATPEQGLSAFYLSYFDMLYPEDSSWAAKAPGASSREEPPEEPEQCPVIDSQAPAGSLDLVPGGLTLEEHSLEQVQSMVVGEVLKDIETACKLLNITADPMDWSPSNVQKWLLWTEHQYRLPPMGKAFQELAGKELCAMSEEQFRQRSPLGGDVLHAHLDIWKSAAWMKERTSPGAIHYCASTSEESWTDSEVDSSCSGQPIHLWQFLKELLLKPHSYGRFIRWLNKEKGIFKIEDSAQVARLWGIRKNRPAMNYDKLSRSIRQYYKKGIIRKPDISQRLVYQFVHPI
# Outline: as §1
# ETV7 = target: T10, ETV7 (Homo sapiens, UniProt Q9Y603 1-341); details: protein: recombinant; tags: N-terminal GST; dsDNA, one strand shown
# T10 sequence: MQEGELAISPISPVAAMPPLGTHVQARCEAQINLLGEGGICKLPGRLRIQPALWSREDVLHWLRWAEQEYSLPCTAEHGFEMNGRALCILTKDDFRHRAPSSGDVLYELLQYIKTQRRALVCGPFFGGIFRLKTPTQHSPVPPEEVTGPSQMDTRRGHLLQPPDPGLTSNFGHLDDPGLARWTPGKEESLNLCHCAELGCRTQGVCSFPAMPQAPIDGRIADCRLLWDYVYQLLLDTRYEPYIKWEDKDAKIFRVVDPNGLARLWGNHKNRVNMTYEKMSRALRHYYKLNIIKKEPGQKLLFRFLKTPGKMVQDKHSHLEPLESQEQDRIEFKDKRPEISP
# Outline: as §1
# ELF5 = target: T11, ELF5 (Homo sapiens, UniProt Q9UKW6-2 1-255); details: protein: recombinant; tags: N-terminal GST; dsDNA, one strand shown
# T11 sequence: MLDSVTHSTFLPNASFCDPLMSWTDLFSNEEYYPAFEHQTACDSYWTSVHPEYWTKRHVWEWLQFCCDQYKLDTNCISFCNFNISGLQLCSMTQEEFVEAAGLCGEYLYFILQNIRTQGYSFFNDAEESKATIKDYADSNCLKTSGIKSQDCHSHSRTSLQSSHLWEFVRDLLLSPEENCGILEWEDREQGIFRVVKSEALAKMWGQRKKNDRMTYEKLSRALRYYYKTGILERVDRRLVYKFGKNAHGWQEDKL
# Outline: as §1
# ETV3 = target: T12, ETV3 (Homo sapiens, UniProt P41162-2 1-143); details: protein: recombinant; tags: N-terminal GST; dsDNA, one strand shown
# T12 sequence: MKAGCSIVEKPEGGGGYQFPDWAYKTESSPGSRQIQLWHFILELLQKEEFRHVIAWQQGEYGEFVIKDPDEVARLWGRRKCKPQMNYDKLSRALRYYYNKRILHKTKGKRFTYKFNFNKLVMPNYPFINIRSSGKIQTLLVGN
# Outline: as §1
# ETV6 = ETV6 (Homo sapiens, UniProt P41212 1-452); details: protein: recombinant; tags: N-terminal GST; dsDNA, one strand shown
# ETV6, sequence (P41212 whole entry): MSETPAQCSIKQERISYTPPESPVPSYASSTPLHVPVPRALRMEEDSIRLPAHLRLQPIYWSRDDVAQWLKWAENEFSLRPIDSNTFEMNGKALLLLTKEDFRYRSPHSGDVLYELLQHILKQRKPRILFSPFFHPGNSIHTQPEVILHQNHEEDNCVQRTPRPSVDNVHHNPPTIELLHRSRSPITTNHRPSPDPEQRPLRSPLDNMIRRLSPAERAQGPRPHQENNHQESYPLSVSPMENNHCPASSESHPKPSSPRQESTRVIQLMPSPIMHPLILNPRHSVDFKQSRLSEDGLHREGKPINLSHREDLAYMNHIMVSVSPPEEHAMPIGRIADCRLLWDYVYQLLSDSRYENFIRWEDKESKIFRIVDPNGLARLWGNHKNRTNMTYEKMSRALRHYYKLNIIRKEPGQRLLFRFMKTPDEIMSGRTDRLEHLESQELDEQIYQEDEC
# Outline: as §1
sequence,measurement,setting,value
AGCTCT,binding signal,FEV,"1.19 fold enrichment (6-mer frequency, TF over GST control)"
same,binding signal,ETV5,"1.15 fold enrichment (6-mer frequency, TF over GST control)"
same,binding signal,HSF1,"1.25 fold enrichment (6-mer frequency, TF over GST control)"
same,binding signal,SPIC,"1.24 fold enrichment (6-mer frequency, TF over GST control)"
same,binding signal,ELF4,"1.21 fold enrichment (6-mer frequency, TF over GST control)"
same,binding signal,ELK4,"1.22 fold enrichment (6-mer frequency, TF over GST control)"
same,binding signal,ETV2,"1.14 fold enrichment (6-mer frequency, TF over GST control)"
same,binding signal,ELF3,"1.21 fold enrichment (6-mer frequency, TF over GST control)"
same,binding signal,CRX,"1.41 fold enrichment (6-mer frequency, TF over GST control)"
same,binding signal,ETV1,"1.25 fold enrichment (6-mer frequency, TF over GST control)"
same,binding signal,ERF,"1.16 fold enrichment (6-mer frequency, TF over GST control)"
same,binding signal,ETV3L,"1.34 fold enrichment (6-mer frequency, TF over GST control)"
same,binding signal,ETS2,"1.16 fold enrichment (6-mer frequency, TF over GST control)"
same,binding signal,SPDEF,"1.03 fold enrichment (6-mer frequency, TF over GST control)"
same,binding signal,ETV7,"1.17 fold enrichment (6-mer frequency, TF over GST control)"
same,binding signal,ELF5,"1.12 fold enrichment (6-mer frequency, TF over GST control)"
same,binding signal,ETV3,"1.21 fold enrichment (6-mer frequency, TF over GST control)"
same,binding signal,ETV6,"1.17 fold enrichment (6-mer frequency, TF over GST control)"
